# Data published in PubChem BioAssay (NCATS).
# Values joined by “and” are separate entries in the source; they are usually repeats but may differ in a detail not shown here. Equal entries are not always repeated. Results filed as inconclusive are left out. Entries that show only a call come without a potency. Active and inactive are the calls of the source. Unless noted, calls follow the shape of the dose curve; as a rule, active = well fitted curve in the direction sought with a large enough effect; inconclusive = small, poorly fitted or top-dose-only effect, or another doubt; inactive = no such curve, though single readings can be large; an effect the other way counts as inactive or inconclusive.
# Assays:
# [1] = Cell Viability - BJ (AID 421; calls by dose curve;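 also: potency is read from the fitted curve at half-maximal effect; cells exposed to compound for 40 hours at 37 °C before readout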); settings: BJ fibroblast viability, qHTS
# Procedure, shortened: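 Cytotoxicity as drop in intracellular ATP (CellTiter-Glo, 20 min RT) after 40 hr compound exposure of BJ fibroblasts at 37 °C. Titrations scaled between DMSO and 100 uM tamoxifen, Hill-fitted for AC50.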
# [2] = Cell Viability - HepG2 (AID 433; calls by dose curve;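 also: potency is read from the fitted curve at half-maximal effect; potency for ATP loss meaning cytotoxicity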); settings: qHTS
# Procedure, shortened: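 HepG2 cells, 1500 per well, treated 40 hr at 37 °C in complete medium; viability from intracellular ATP by CellTiter-Glo luminescence. Normalized to DMSO and 100 uM tamoxifen; AC50 from Hill fit of qHTS concentration-response.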
# [3] = Cell Viability - HUV-EC-C (AID 542); settings: HUV-EC-C endothelial cell viability, qHTS; series mostly up to 92.2 µM; also: nearly all actives have a fitted effect of over 35% in size
# Procedure, shortened: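 Cells were seeded at 1000 per well and incubated 5 hr at 37 °C before compound addition. After 40 hr at 37 °C, CellTiter-Glo reagent was added for 20 min and luminescence read. AC50 values came from Hill-equation modelling.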
# [4] = Cell Viability - Renal Proximal Tubule (AID 545); settings: renal proximal tubule cells viability, primary cells of rat origin; activity change, negative = cytotoxicity: at 91.7 µM (top of the series); also: nearly all actives have a fitted effect of over 40% in size
# Procedure, shortened: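 Rat renal proximal tubule primary cells, 1000/well, exposed to compounds for 40 hr at 37 °C in complete medium; cellular ATP read by CellTiter-Glo luminescence. AC50 from concentration-response fitted with standard Hill equation.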
# [5] = Cell Viability - Mesenchymal (AID 546); settings: mesenchymal cells viability, qHTS; activity change, negative = cytotoxicity: at 91.7 µM (top of the series);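 also: cells exposed to compound for 40 hours before reading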
# Procedure, shortened: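 In this qHTS cytotoxicity format, glomerulus-derived human mesenchymal kidney cells received compound for 40 hr, then luciferase-based ATP quantitation. Concentration-response data were fitted with the Hill equation.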
# [6] = MultiTox-Fluor Cytotoxicity Assay - LYMP1-003 - Dead Cells (AID 961); settings: LYMP1-003 lymphoblastoid cells, dead-cell protease fluorescence; series mostly up to 92.2 µM; also: nearly all actives have a fitted effect of over 70% in size
# Procedure, shortened: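 Dead-cell protease release, detected as bis-AAF-R110 fluorescence at 485/520 nm, was measured in LYMP1-003 cells after 16 h compound treatment at 37 C. AC50 values came from Hill-modeled qHTS curves normalized to DMSO (0%) and 15 uM tetraoctylammonium bromide (100%).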
# [7] = Cell Viability - LYMP2-003 (AID 965); settings: LYMP2-003 lymphoblastoid cell viability; series mostly up to 92.2 µM;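 also: cells exposed to compounds for 24 h before reading; nearly all actives have a fitted effect of over 50% in size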
# Procedure, shortened: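 Human lymphoblastoid LYMP2-003 cells, 2500/well, exposed to compounds for 24 h at 37 C in complete medium. Viability read as intracellular ATP by CellTiter-Glo luminescence; AC50 from Hill-equation fits of qHTS concentration-response data.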
# [8] = Cell Viability - LYMP2-011 (AID 969); settings: LYMP2-011 lymphoblastoid cells viability; series mostly up to 92.2 µM; also: nearly all actives have a fitted effect of over 60% in size
# Procedure, shortened: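 In this qHTS cytotoxicity format, compounds are tested across concentrations on human lymphoblastoid cells in complete medium for 24 hours at 37 C. Viability is taken as cellular ATP measured by luciferase luminescence.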
# [9] = Cell Viability - LYMP2-013 (AID 970); settings: LYMP2-013 lymphoblastoid cells viability; series mostly up to 92.2 µM; also: nearly all actives have a fitted effect of over 55% in size
# Procedure, shortened: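 Cytotoxicity is scored as a concentration-dependent drop in intracellular ATP in human lymphoblastoid cells after 24 hr compound exposure at 37 C. ATP is quantified by luciferase luminescence, and AC50 values come from Hill-equation modeling.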
# [10] = Cell Viability - LYMP2-023 (AID 975); settings: LYMP2-023 lymphoblastoid cell viability; series mostly up to 92.2 µM; also: nearly all actives have a fitted effect of over 55% in size
# Procedure, shortened: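 Steps: seed 2500 human lymphoblastoid cells per well, incubate 5 hr at 37 C, add compound for 24 hr at 37 C, add CellTiter-Glo, hold 30 min at room temperature, read luminescence. AC50 derived by Hill modelling.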
# [11] = Cell Viability - LYMP2-025 (AID 976); settings: LYMP2-025 lymphoblastoid cell viability; series mostly up to 92.2 µM
# Procedure, shortened: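 Acute cytotoxicity is scored as a concentration-dependent fall in intracellular ATP, measured by luciferase luminescence, in human lymphoblastoid LYMP2-025 cells exposed to compound for 24 hours at 37 C. AC50 values come from standard Hill fits.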
# [12] = Cell Viability - LYMP2-002 (AID 977); settings: LYMP2-002 lymphoblastoid cell viability, qHTS; series mostly up to 92.2 µM;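 also: compound exposure lasted 24 h at 37 °C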
# Procedure, shortened: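 In this qHTS viability screen, 2500 human lymphoblastoid cells per well receive compound for 24 hr at 37 C, and luciferase-based ATP luminescence gives the viability signal. Tetraoctylammonium bromide serves as positive control.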
# [13] = Cell Viability - LYMP2-008 (AID 980); settings: LYMP2-008 lymphoblastoid cell viability, qHTS; series mostly up to 92.2 µM; also: nearly all actives have a fitted effect of over 60% in size
# Procedure, shortened: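 Cells seeded at 2500/well and rested 5 hr at 37 C; compounds added over a concentration range and incubated 24 hr at 37 C; CellTiter-Glo added, 30 min at room temperature; luminescence read and AC50 fitted with Hill model.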
# [14] = Cell Viability - LYMP2-014 (AID 983); settings: LYMP2-014 lymphoblastoid cells, viability qHTS; series mostly up to 92.2 µM; also: nearly all actives have a fitted effect of over 50% in size
# Procedure, shortened: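 Cells are plated at 2500/well and left 5 hr at 37 C. Compounds are added across a concentration range and incubated 24 hr at 37 C in complete medium. CellTiter-Glo is added, and luminescence is read after 30 min at room temperature.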
# [15] = Cell Viability - LYMP2-016 (AID 984); settings: LYMP2-016 lymphoblastoid cell viability, qHTS; series mostly up to 92.2 µM; also: nearly all actives have a fitted effect of over 55% in size
# Procedure, shortened: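 Human lymphoblastoid LYMP2-016 cells, 2500 per well, treated with compounds for 24 h at 37 C. Viability read as intracellular ATP by CellTiter-Glo luminescence after 30 min at room temperature; AC50 from Hill fits of concentration-response.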
# [16] = Cell Viability - LYMP2-026 (AID 989); settings: LYMP2-026 lymphoblastoid cell viability, qHTS; series mostly up to 92.2 µM; also: nearly all actives have a fitted effect of over 50% in size
# Procedure, shortened: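 Cells are seeded at 2500 per well and held 5 hr at 37 C. Compounds are added in concentration series for 24 hr, then CellTiter-Glo reagent is applied and luminescence read.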
# [17] = Cell Viability - LYMP1-002 - Assay at 40 hr (AID 994); settings: LYMP1-002 lymphoblastoid cell viability; series mostly up to 92.2 µM; also: nearly all actives have a fitted effect of over 60% in size
# Procedure, shortened: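 Cells are plated at 2500 per well and rested 5 hr at 37 C. Compounds are added and incubated 40 hr at 37 C. CellTiter-Glo reagent is added for 30 min at room temperature before luminescence is read.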
# [18] = qHTS assay for small molecule antagonists of retinoid X receptor alpha signaling (AID 588546; active = well fitted inhibition curve with a large enough effect in the signal ratio, with a control signal flat, not every such curve was filed as active; the % refers to the signal ratio;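 also: cells stimulated with 9-cis-retinoic acid as agonist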); settings: HEK293T RXRa-UAS-bla, beta-lactamase ratio, antagonist mode; measured here: W530 green channel, cytotoxicity proxy
# Procedure, shortened: (§1)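 Beta-lactamase reporter inhibition, read as CCF4 fluorescence ratio (ex 405, em 460/530 nm) after 2 h at RT. HEK293T UAS-bla cells, 2500/well, were stimulated with 9-cis-RA at 500 or 100 nM final alongside test compound for 18 h at 37 C.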
# [19] = target: Retinoic acid receptor RXR-alpha (Homo sapiens) (UniProt P19793); assay: as above; settings: HEK293T RXRa-UAS-bla, beta-lactamase ratio, antagonist mode
# Procedure, shortened: as §1
# [20] = qHTS assay for environmental chemicals that activate the Aryl hydrocarbon Receptor (AhR) signaling pathway (AID 651777); settings: 1A2-DRE human hepatoma cells, luciferase, 24 h; activation: stronger effect = higher value; also: nearly all actives have a fitted effect of over 15% in size
# Procedure, shortened: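 Quantitative HTS in stably transfected human liver-derived cells whose luciferase gene sits downstream of the CYP1A2 promoter and dioxin response element. After 24 hr exposure at 37 C, One-Glo luminescence was measured.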
# Chain of Retinoic acid receptor RXR-alpha (Homo sapiens) (P19793 whole entry, looked up): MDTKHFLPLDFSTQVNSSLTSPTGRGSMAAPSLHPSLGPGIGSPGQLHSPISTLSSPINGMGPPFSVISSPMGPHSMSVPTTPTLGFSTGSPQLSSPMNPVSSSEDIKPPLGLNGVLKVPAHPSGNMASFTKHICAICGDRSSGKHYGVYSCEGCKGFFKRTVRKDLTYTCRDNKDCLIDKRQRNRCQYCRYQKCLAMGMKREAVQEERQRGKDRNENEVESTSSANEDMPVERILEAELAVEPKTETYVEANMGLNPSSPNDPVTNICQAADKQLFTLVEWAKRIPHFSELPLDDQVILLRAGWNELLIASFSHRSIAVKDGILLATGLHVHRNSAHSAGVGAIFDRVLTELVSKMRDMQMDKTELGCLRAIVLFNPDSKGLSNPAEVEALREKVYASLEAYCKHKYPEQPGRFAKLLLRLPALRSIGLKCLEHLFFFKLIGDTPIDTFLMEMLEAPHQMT
SMILES,Potency [1],Potency [2],Potency [3],Potency [4],Potency [5],Potency [6],Potency [7],Potency [8],Potency [9],Potency [10],Potency [11],Potency [12],Potency [13],Potency [14],Potency [15],Potency [16],Potency [17],max response [18],max response [19],activation [20]
CN(C)c1ccc(Cc2ccc(N(C)C)cc2)cc1,> 92 µM (inactive),> 92 µM (inactive),inactive,inactive,inactive,inactive,inactive,inactive,inactive,inactive,inactive,inactive,inactive,inactive,inactive,inactive,inactive,3.74% and -6.02%,1.04% (inactive) and -36.9% (inactive),8.36% (inactive) and 2.98% (inactive)
Cc1ccc(C(=O)O)cc1[N+](=O)[O-],> 92 µM (inactive),> 92 µM (inactive),inactive,inactive,inactive,inactive,inactive,inactive,inactive,inactive,inactive,inactive,inactive,inactive,inactive,inactive,inactive,-6.14%,8.29% (inactive),-0.0314% (inactive)
Cc1ccc(N)cc1[N+](=O)[O-],> 92 µM (inactive),> 92 µM (inactive),inactive,inactive,inactive,inactive,inactive,inactive,inactive,inactive,inactive,inactive,inactive,inactive,inactive,inactive,inactive,-2.06%,-2.5% (inactive),0.886% (inactive)
C1CCCNCC1,> 92 µM (inactive),> 92 µM (inactive),inactive,inactive,inactive,inactive,inactive,inactive,inactive,inactive,inactive,inactive,inactive,inactive,inactive,inactive,inactive,-4.82%,5.08% (inactive),0.178% (inactive)
c1ccc(CSCc2ccccc2)cc1,> 92 µM (inactive),> 92 µM (inactive),inactive,inactive,inactive,inactive,inactive,inactive,inactive,inactive,inactive,inactive,inactive,inactive,inactive,inactive,inactive,-3.11%,1.24% (inactive),-0.759% (inactive)
O=C(OCc1ccccc1)c1ccccc1O,> 92 µM (inactive),> 92 µM (inactive),inactive,inactive,inactive,inactive,inactive,inactive,inactive,inactive,inactive,inactive,inactive,inactive,inactive,inactive,inactive,-7.45% and -18.3%,-0.686% (inactive) and -0.189% (inactive),-0.76% (inactive) and -0.296% (inactive)
